Screening data as filed in PubChem BioAssay.
aSyn rescue: alpha-synuclein toxicity inhibition in yeast. Yeast expressing alpha-synuclein, growth rescue, BacTiter-Glo, 24 h. Potency, µM (top dose mostly 46.1 µM), inactives show top-dose growth rescue (activation), actives largely listed as activators. 370,000 compounds, 0.14% hits; further: potency means the concentration at half of the fitted maximal effect; % of control where 0% means no effect; nearly all actives have a fitted effect of over 65% in size
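Readout is rescue of growth in alpha-synuclein-expressing yeast, so inhibitors of toxicity appear as activators. Growth after 24 hr at 30 deg C in galactose medium is quantified by luminescence.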
FUS yeast rescue: FUS proteinopathy suppression in yeast | Potency, µM (doses to about 76.6 µM), hits mostly activators | 390,000 compounds, 0.24% hits | S. cerevisiae FUS-expressing, growth rescue, OD600, 24 h;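 further: potency means the concentration at half of the fitted maximal effect; plate controls were DMSO vehicle for no effect and reference control for full effect; nearly all actives have a fitted effect of over 55% in size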
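Absorbance at 600 nm, taken 24hr after compound addition, measured rescue of FUS-yeast growth at 30C. Induction used 2% galactose with seeding at OD 0.005. Controls: CP55940 from 92uM final, DMSO only.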
Mm-Cpn inhibitor: blocks the Methanococcus maripaludis chaperonin Mm-Cpn; purified Mm-Cpn ATPase, ADP Transcreener TR-FRET; Potency, µM (titrated, usually from 76.9 µM), without a hit: at the highest dose activity, negative = inhibition, actives largely listed as inhibitors; 330,000 compounds, 0.031% hits; AID 504842; further: potency means the concentration at half of the fitted maximal effect; on the % scale 0 is the no-effect control and ±100 the full control effect; nearly all actives have a fitted effect of over 80% in size
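Purified archaeal Mm-CPN (25nM final) preincubated 10 min at 37degC with compound, then 10uM ATP for 30 min at 37degC; ADP measured by HTRF Transcreener TR-FRET; buffer 30 mM TRIS pH 7.4, 100mM KCl, 5mM MgCl2, 1mM DTT.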
TDP43 rescue: TDP-43 toxicity inhibition in yeast. TDP-43 expressing yeast growth rescue, BacTiter-Glo, 24 h. Potency, µM (titrated, usually from 46.1 µM), for the others: top-dose growth rescue (activation), most hits filed as activators. 410,000 compounds, 1.8% hits. AID 652104; further: potency means the concentration at half of the fitted maximal effect; % of control where 0% means no effect; nearly all actives have a fitted effect of over 50% in size
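Luminescence from BacTiter-Glo reports growth of TDP-43-expressing yeast after 24 hr at 30 deg C with compound. Cells were raffinose-pregrown to mid-log, then seeded in galactose medium at OD600=0.02.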
CCT modulator: cytosolic chaperonin activity modulation. purified chaperonin ATPase assay, HTRF ADP detection, 30 min. activity change, % (concentration not given with the values), hits read low. 360,000 compounds, 0.3% hits; in the data active means activity change below about -30%; further: on the % scale 0 is the no-effect control and ±100 the full control effect
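We incubate TRiC, 40 or 20 nM final, with library compounds at 76 uM and 10 uM ATP for 30 min at 37 °C. ADP formed is detected with Transcreener HTRF reagents after 30 min at room temperature.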
Abeta rescue: A-beta toxicity reversal in yeast; AID 1347071; Potency, µM (top dose mostly 46.1 µM), hits mostly activators; 410,000 compounds, 0.063% hits; yeast expressing A-beta42, growth rescue, OD600, 48 h; response scale: 0% DMSO, 100% iron-clioquinol control; further: potency means the concentration at half of the fitted maximal effect; nearly all actives have a fitted effect of over 55% in size
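Yeast growth medium received pinned compounds, then yeast cells expressing toxic A-beta were added; plates incubated at 30 C for 48 hr. Growth read as absorbance at 600 nm, normalized to DMSO and equimolar FeCl3 plus clioquinol controls.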
The depositor's hits bear a star; ! = repeats disagree; [ ] = remark or other dose. Only some compounds are listed: those with a hit (about 2.3% of all), similar ones and a draw of the others. Unless noted, the call rests on the fitted dose curve; in most records, active means well fitted curve in the direction sought with a large enough effect; inconclusive means small, poorly fitted or top-dose-only effect, or another doubt; inactive means no such curve, though single readings can be large; an effect the other way counts as inactive or inconclusive.

`O=C(/C=C/c1cccs1)Nc1cccc(NC(=O)/C=C/c2cccs2)n1` gave aSyn rescue -8.3%, FUS yeast rescue inactive, Mm-Cpn inhibitor -13.5%, TDP43 rescue 7.94µM*, CCT modulator -4.2 and Abeta rescue inactive.
`Cc1n[nH]c(=S)n1-c1cccc(Cl)c1` gave aSyn rescue -3.2%, FUS yeast rescue inactive, Mm-Cpn inhibitor 1.1%, TDP43 rescue 9.6%, CCT modulator -55.0* and Abeta rescue inactive.
Cc1nc2ccccc2nc1-c1ccc([N+](=O)[O-])cc1 was read as aSyn rescue 0.6%, FUS yeast rescue inactive, TDP43 rescue 25.9%, CCT modulator 0.8 and Abeta rescue inactive.
CCOc1ccccc1N(C)C(=O)Cn1cnc2onc(-c3ccc(F)cc3)c2c1=O was read as aSyn rescue -1.1%, FUS yeast rescue inactive, TDP43 rescue 1.9% and Abeta rescue inactive.
`Cc1ccc(NC(=S)Nc2cccnc2)c(S(=O)(=O)N2CCCCC2)c1` gave aSyn rescue -0.3%, FUS yeast rescue 35.5µM*, Mm-Cpn inhibitor -0.9%, TDP43 rescue 15.1%, CCT modulator -1.4 and Abeta rescue inactive.
Cc1ccc2c(C(=O)CNC3=NCCS3)c(C)[nH]c2c1 was read as aSyn rescue -4.0%.
`COc1cc(C(=O)N2CCc3c([nH]c4ccccc34)C2c2ccc(C)cc2)cc(OC)c1OC` (configuration not stated) gave FUS yeast rescue 14.1µM*, TDP43 rescue 2.0% and Abeta rescue inactive.
For O=c1c2sccc2nc(SCc2ccc([N+](=O)[O-])cc2)n1Cc1ccccn1 the results were aSyn rescue 3.4%, Mm-Cpn inhibitor -0.5%, TDP43 rescue 22.4µM*, CCT modulator -6.7 and Abeta rescue inactive.
O=C(c1cccc(C(F)(F)F)c1)N1CCOc2ccccc21 was read as aSyn rescue -0.6%, FUS yeast rescue inactive, Mm-Cpn inhibitor 2.1%, TDP43 rescue 14.1µM*, CCT modulator -0.2 and Abeta rescue inactive.
For O=C(c1ccc2c(c1)CCN2S(=O)(=O)c1ccccc1)N1CCN(c2ccc(F)cc2)CC1 the results were aSyn rescue 14.2%, FUS yeast rescue 17.8µM*!, Mm-Cpn inhibitor -0.6%, TDP43 rescue inconclusive, CCT modulator -0.8 and Abeta rescue inactive.
COc1ccc2[nH]c(C(=O)N3CCN(c4ccccc4F)CC3)c(C)c2c1 was read as aSyn rescue 0.9%, FUS yeast rescue inactive, Mm-Cpn inhibitor -6.2%, TDP43 rescue 15.8µM*, CCT modulator -0.1 and Abeta rescue inactive.
`COc1ccccc1-c1cccc([C@@H]2C[C@H]3[C@H](CON3C)CN2C(=O)CCc2ccccc2)c1` gave aSyn rescue 14.9%, FUS yeast rescue inactive, TDP43 rescue 28.2µM*, CCT modulator -1.1 and Abeta rescue inactive.
`O=S1(=O)CC(c2ccccc2)=NN=C(c2ccccc2)C1` gave aSyn rescue 0.6%, FUS yeast rescue inactive, TDP43 rescue 18.9%, CCT modulator 0.9 and Abeta rescue inactive.
For Nc1nnc(SCc2ccc(F)cc2)s1 the results were aSyn rescue -0.4%, FUS yeast rescue inactive, TDP43 rescue -11.7%, CCT modulator -0.7 and Abeta rescue inactive.
For Cc1ccc(Cl)cc1N1CCN(S(=O)(=O)c2ccc3c(c2)CC(=O)N3C)CC1 the results were aSyn rescue 0.5%, FUS yeast rescue inactive, Mm-Cpn inhibitor -2.5%, TDP43 rescue inconclusive, CCT modulator -54.2* and Abeta rescue inactive.
For COc1ccc(C(=O)NC(=S)NNC(=O)COc2ccccc2)cc1 the results were aSyn rescue 17.8%, FUS yeast rescue inactive, Mm-Cpn inhibitor -2.2%, TDP43 rescue 7.9%, CCT modulator 0.5 and Abeta rescue inconclusive.
COC(=O)c1cc(-c2ccc(Cl)s2)c(=O)n2c1CCC2 was read as FUS yeast rescue inactive.
Cn1ccc2c(-c3cccc4ccccc34)cc3c(c21)C1CCC3O1 (configuration not stated) was read as aSyn rescue 13.8%, FUS yeast rescue inconclusive, TDP43 rescue 15.8µM*, CCT modulator -2.4 and Abeta rescue inactive.
Screening O=C(COC(=O)c1cc(S(=O)(=O)N2CCOCC2)c(Cl)cc1Cl)NCc1ccco1 returned aSyn rescue 5.6%, FUS yeast rescue inactive, Mm-Cpn inhibitor 0.0%, TDP43 rescue -4.2%, CCT modulator -1.1 and Abeta rescue inactive.
Screening Cc1ccc(-c2cc(-c3nnc(SCC(=O)Nc4nccs4)n3N)[nH]n2)cc1 returned FUS yeast rescue inactive.
COc1ccccc1-c1cc(C(F)(F)F)nc(S(=O)(=O)CCCC(=O)NC(C)C)n1 was read as aSyn rescue -1.5%, FUS yeast rescue inactive, Mm-Cpn inhibitor -0.4%, TDP43 rescue 3.9%, CCT modulator -3.8 and Abeta rescue inactive.
Screening Cc1ccc(C(C#N)c2ccc3c(C(F)(F)F)cc(C(F)(F)F)nc3n2)cc1 (configuration not stated) returned aSyn rescue -9.2%, Mm-Cpn inhibitor 1.3%, TDP43 rescue -22.7%, CCT modulator -45.1* and Abeta rescue inactive.
`CC(C)c1ccc2oc(-c3cc(NC(=O)c4cccnc4)ccc3Cl)nc2c1` gave FUS yeast rescue inactive, TDP43 rescue 15.8µM* and Abeta rescue inactive.
O=C1CSC(=S)N1c1cccc(O)c1 was read as aSyn rescue inconclusive, FUS yeast rescue inactive, Mm-Cpn inhibitor -0.2%, TDP43 rescue -4.7%, CCT modulator -1.4 and Abeta rescue inactive.
For COc1cccc(-c2cc(NC=O)c3ncc(-c4ccc(OC)c(OC)c4)n3c2)c1 the results were aSyn rescue -8.4%, FUS yeast rescue inconclusive, TDP43 rescue inconclusive, CCT modulator -0.6 and Abeta rescue inactive.
`C=C1C(=O)[C@]23C[C@H]1CC[C@H]2[C@]1(C)[C@@H](OC(C)=O)CC[C@@](C)(C(=O)O)[C@H]1C[C@@H]3O` gave aSyn rescue inconclusive, FUS yeast rescue inactive, TDP43 rescue 11.2µM*, CCT modulator -0.5 and Abeta rescue inactive.
Screening CCOc1cccc2sc(N3CCN(C(=O)C(C)(C)C)CC3)nc12 returned FUS yeast rescue inactive, TDP43 rescue 11.2µM* and Abeta rescue inactive.
`CC(C)CNC(=O)OCc1cn(Cc2ccccc2F)nn1` gave FUS yeast rescue inactive.
Screening CC(=O)/C(=C\N(C)C)Sc1ccc(Cl)cc1 returned aSyn rescue inconclusive, FUS yeast rescue inactive, Mm-Cpn inhibitor 2.1%, TDP43 rescue 22.4µM*, CCT modulator 1.8 and Abeta rescue inconclusive.
